According to PubChem BioAssay (Tox21):
Records with an inconclusive call do not appear. Activity calls are given as the source filed them. Unless noted, the call rests on the fitted dose curve; in most records, active means well fitted curve in the direction sought with a large enough effect in the repeat runs; inconclusive means weak or mixed curves; inactive means no such curve, though single readings can be large; an effect the other way counts as inactive or inconclusive.

Key:
[1] = qHTS assay to identify small molecule antagonists of the estrogen related receptor (ERR) signaling pathway from Tox21 library - cell viability counter screen (AID 1224834); further: nearly all actives have a fitted effect of over 30% in size; further: potency means the concentration at half of the fitted maximal effect
Outline: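 ERR reporter cells were plated 6 h before compound addition, then exposed to test compounds in DMSO for 17.5 h at 37 C. Viability was read as CellTiter-Fluor fluorescence after a 30-minute incubation at 37 C.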

[2] = biological target: Luciferin 4-monooxygenase (Photinus pyralis) (UniProt P08659); experiment: qHTS assay to identify small molecule inhibitors of firefly luciferase (AID 1224835); further: nearly all actives have a fitted effect of over 25% in size; further: potency means the concentration at half of the fitted maximal effect; on activity change, negative = inhibition: series mostly up to about 120 µM
Outline: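 Biochemical qHTS: compounds run as interplate titrations against purified firefly enzyme, with D-luciferin and ATP each at its KM concentration. Light output recorded by CCD imaging.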

[3] = qHTS assay to identify small molecule agonists of the constitutive androstane receptor (CAR) signaling pathway - cell viability counter screen (AID 1224836); further: nearly all actives have a fitted effect of over 45% in size; further: potency means the concentration at half of the fitted maximal effect; on viability change, negative = cytotoxic: series mostly up to about 92 µM
Outline: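 Counter screen multiplexed with the CAR reporter readout: HepG2 cells co-transfected with hCAR and the CYP2B6-2.2kb construct receive a 15-concentration compound series and 0.75 uM PK11195 (final), then CellTiter-Fluor fluorescence is read after 23 h.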

[4] = qHTS assay to identify small molecule antagonists of the constitutive androstane receptor (CAR) signaling pathway - cell viability counter screen (AID 1224837); further: nearly all actives have a fitted effect of over 45% in size; further: potency means the concentration at half of the fitted maximal effect; on activity change, negative = cytotoxicity: series mostly up to about 92 µM
Outline: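 HepG2 cells stably expressing hCAR and a CYP2B6-2.2kb reporter were plated and pre-incubated 4 hr at 37 C/5% CO2, then given compounds at 15 concentrations plus 50 nM CITCO (final). After 23 hr, viability was read by CellTiter-Fluor fluorescence.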

[5] = biological target: Nuclear receptor subfamily 1 group I member 3 (Homo sapiens) (UniProt Q14994); experiment: qHTS assay to identify small molecule antagonists of the constitutive androstane receptor (CAR) signaling pathway (AID 1224838); further: nearly all actives have a fitted effect of over 40% in size
Outline: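 HepG2 cells stably co-transfected with hCAR and a CYP2B6-2.2kb luciferase reporter were seeded 4 h before compound addition at 15 concentrations. Cells were stimulated with 50 nM CITCO (final) for 24 h at 37 C; luciferase luminescence was then read.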

[6] = biological target: Nuclear receptor subfamily 1 group I member 3 (Homo sapiens) (UniProt Q14994); experiment: qHTS assay to identify small molecule agonists of the constitutive androstane receptor (CAR) signaling pathway (AID 1224839); further: nearly all actives have a fitted effect of over 15% in size; further: potency means the concentration at half of the fitted maximal effect; on activation: series mostly up to about 92 µM
Outline: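 A 15-concentration quantitative screen uses HepG2 cells co-transfected stably with human CAR and CYP2B6-2.2kb reporter. Treatment lasts 24 h with 0.75 uM PK11195 final present; ONE-Glo luminescence is the signal.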

[7] = qHTS assay to identify small molecule antagonists of the estrogen related receptor signaling pathway with the pleiotropic PPARgamma coactivator (PGC) from Tox21 10K library - cell viability counter screen (AID 1224840; active means well fitted cell-killing curve with a large enough effect in the repeat runs, not every such curve was filed as active; further: nearly all actives have a fitted effect of over 40% in size)
Outline: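 PGC/ERR cells were seeded at 2,000 cells/well and left 6 hours at 37 C/5% CO2 before pin-tool addition of compounds in DMSO. After 17.5 hours at 37 C, CellTiter-Fluor was added and fluorescence read 30 minutes later.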

[8] = biological target: Thyrotropin receptor (Homo sapiens) (UniProt P16473); experiment: qHTS assay to identify small molecule agonists of the thyroid stimulating hormone receptor (TSHR) signaling pathway (AID 1224843; calls by dose curve; further: nearly all actives have a fitted effect of over 45% in size)
Outline: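 Steps: seed 800 TSHR-HEK293 cells per well; add test compound and hold 30 min at ambient temperature; dispense cAMP-d2 then anti-cAMP cryptate; incubate 1 h at ambient; measure fluorescence intensity.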

[9] = qHTS assay to identify small molecule antagonists of the estrogen related receptor signaling pathway with the pleiotropic PPARgamma coactivator (PGC) from Tox21 10K library (AID 1224841; call rule not given here; further: series mostly up to about 92 µM; actives are mostly falling curves and most rising ones were filed inactive; nearly all actives have a fitted effect of over 50% in size)
Outline: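 PGC/ERR reporter cells were seeded at 2,000 cells/well and held 6 hours at 37 C/5% CO2 before pin-tool addition of compounds in DMSO. After 18 hours at 37 C, One-Glo was added and luminescence read after 30 minutes at room temperature.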

[10] = qHTS assay to identify small molecule agonists of the estrogen related receptor signaling pathway with the pleiotropic PPARgamma coactivator (PGC) from Tox21 10K library (AID 1224842); further: nearly all actives have a fitted effect of over 15% in size
Outline: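 PGC/ERR reporter cell line, 2,000 cells per well, incubated 6 h at 37 C before 23 nL compound in DMSO was added. After 18 h at 37 C, One-Glo luminescence read following 30 min at room temperature.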
On the % scale 0 is the no-effect control and ±100 the full control effect.

Chain of Nuclear receptor subfamily 1 group I member 3 (Homo sapiens) (Q14994 whole entry, looked up): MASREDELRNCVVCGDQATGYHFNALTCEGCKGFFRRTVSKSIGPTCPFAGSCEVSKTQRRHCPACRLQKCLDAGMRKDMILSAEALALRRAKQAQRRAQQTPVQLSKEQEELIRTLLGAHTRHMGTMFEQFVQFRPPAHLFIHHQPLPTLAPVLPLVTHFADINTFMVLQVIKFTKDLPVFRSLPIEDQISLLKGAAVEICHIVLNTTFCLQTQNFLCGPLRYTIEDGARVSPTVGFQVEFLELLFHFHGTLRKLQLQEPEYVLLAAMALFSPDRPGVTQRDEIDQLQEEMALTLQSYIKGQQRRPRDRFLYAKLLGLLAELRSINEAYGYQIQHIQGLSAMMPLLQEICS
Chain of Thyrotropin receptor (Homo sapiens) (P16473 whole entry, looked up): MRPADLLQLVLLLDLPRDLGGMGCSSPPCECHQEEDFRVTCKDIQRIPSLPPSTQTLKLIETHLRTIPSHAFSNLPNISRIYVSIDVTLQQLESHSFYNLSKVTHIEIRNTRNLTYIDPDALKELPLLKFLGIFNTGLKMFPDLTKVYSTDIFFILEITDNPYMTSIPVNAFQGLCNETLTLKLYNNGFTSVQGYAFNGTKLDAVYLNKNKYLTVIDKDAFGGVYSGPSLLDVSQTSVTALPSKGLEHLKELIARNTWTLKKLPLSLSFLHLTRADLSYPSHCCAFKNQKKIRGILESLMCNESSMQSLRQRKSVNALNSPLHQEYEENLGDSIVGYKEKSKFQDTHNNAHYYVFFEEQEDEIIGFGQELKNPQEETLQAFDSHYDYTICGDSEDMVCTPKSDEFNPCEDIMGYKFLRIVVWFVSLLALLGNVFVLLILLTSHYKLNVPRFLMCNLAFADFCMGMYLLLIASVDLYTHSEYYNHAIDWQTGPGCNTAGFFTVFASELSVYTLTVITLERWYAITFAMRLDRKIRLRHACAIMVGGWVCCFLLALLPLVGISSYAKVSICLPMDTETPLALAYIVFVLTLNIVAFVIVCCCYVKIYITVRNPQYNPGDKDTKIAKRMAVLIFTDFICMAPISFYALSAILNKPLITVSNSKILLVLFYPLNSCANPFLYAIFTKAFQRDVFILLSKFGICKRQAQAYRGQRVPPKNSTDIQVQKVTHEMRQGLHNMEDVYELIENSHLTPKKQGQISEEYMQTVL
Chain of Luciferin 4-monooxygenase (Photinus pyralis) (P08659 whole entry, looked up): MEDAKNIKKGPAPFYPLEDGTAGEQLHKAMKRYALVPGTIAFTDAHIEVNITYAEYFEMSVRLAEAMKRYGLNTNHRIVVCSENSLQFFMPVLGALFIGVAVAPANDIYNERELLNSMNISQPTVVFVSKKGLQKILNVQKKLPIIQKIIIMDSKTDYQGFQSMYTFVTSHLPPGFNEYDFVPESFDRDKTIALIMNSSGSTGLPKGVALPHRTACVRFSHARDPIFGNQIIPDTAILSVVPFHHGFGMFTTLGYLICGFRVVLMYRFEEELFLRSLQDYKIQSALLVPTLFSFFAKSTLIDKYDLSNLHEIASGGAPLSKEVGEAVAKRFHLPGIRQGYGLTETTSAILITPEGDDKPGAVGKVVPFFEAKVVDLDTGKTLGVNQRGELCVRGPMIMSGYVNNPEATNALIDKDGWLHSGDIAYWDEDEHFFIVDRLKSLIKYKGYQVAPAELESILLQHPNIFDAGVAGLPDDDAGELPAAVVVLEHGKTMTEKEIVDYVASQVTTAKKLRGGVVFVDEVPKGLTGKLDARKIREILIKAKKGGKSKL

O=C1CCCC(=O)O1
inactive: Potency [1] | Potency [2] | Potency [3] | Potency [4] | outcome [5] | Potency [6] | outcome [7] | Potency [8]

COCCOCCOCCOCCOCCO
inactive: Potency [1] | Potency [2] | Potency [3] | Potency [4] | outcome [5] | Potency [6] | Potency [9] | outcome [10] | Potency [8]

COc1ccc2c(c1OC)C(=O)O[C@@H]2[C@H]1c2c(cc3c(c2OC)OCO3)CCN1C
inactive: Potency [2] | outcome [5] | Potency [9] | outcome [10] | Potency [8]
active: Potency [1] 11.9 µM | Potency [3] 8.41 µM | Potency [4] 10.6 µM

COC(=O)C1CC(=O)C(C(=O)OC)CC1=O (centres undefined)
inactive: viability change, negative = cytotoxic [1] 2.89% [at 8.39 µM] | activity change, negative = inhibition [2] 0.09% [at 10.5 µM] | viability change, negative = cytotoxic [3] 10.3% [at 8.39 µM] | activity change, negative = cytotoxicity [4] 2.02% [at 8.39 µM] | viability change, negative = cytotoxic [7] 11% [at 8.39 µM] | activity, negative = inhibition [9] 1.96% [at 8.39 µM] | activation [10] 0.14% [at 8.39 µM] | activation [8] -7.69% [at 8.39 µM]

COc1ccc2c(c1)C(=O)N(CCc1ccc(S(=O)(=O)NC(=O)NC3CCCCC3)cc1)C(=O)C2(C)C
inactive: Potency [1] | Potency [2] | Potency [3] | Potency [4] | Potency [6] | Potency [8]

CCC(C)(CCC(C)C)C(=O)O (centres undefined)
inactive: Potency [1] | Potency [2] | Potency [3] | Potency [4] | outcome [7] | Potency [9] | outcome [10]

O=C(CCNNC(=O)c1ccncc1)NCc1ccccc1
inactive: Potency [1] | Potency [2] | Potency [3] | Potency [4] | outcome [5] | Potency [6] | Potency [8]

CC(CO)c1ccccc1 (centres undefined)
inactive: Potency [1] | Potency [2] | Potency [3] | Potency [4] | outcome [5] | Potency [6] | outcome [7] | Potency [8]

Cc1c(I)c(=O)n(-c2ccccc2)n1C
inactive: Potency [1] | Potency [2] | Potency [3] | Potency [4] | outcome [5] | Potency [6] | Potency [9] | outcome [10] | Potency [8]

O=C(O)c1cc(Cl)cc([N+](=O)[O-])c1Cl
inactive: Potency [1] | Potency [2] | Potency [3] | Potency [4] | outcome [5] | Potency [6] | Potency [9] | outcome [10] | Potency [8]

COc1ccc2nc(SCc3ncc(C)c(OC)c3C)[nH]c2c1
active: Potency [2] 13.8 µM
inactive: Potency [1] | Potency [3] | Potency [4] | outcome [5] | Potency [9] | outcome [10] | Potency [8]

C[C@H](N)[C@H](O)c1cccc(O)c1
inactive: Potency [1] | Potency [2] | Potency [3] | Potency [4] | outcome [7] | Potency [8]

CCOC(=O)/C=C/c1ccccc1
inactive: Potency [1] | Potency [3] | Potency [4] | outcome [5] | Potency [6] | Potency [8]
active: Potency [2] 35.6 µM

CCO[Si](CCCS)(OCC)OCC
inactive: Potency [1] | Potency [2] | Potency [3] | Potency [4] | outcome [7] | Potency [9] | outcome [10] | Potency [8]

CC(C)N(c1ccccc1)C(C)C
inactive: Potency [1] | Potency [2] | Potency [3] | Potency [4] | outcome [5] | Potency [6] | outcome [7] | Potency [8]

Brc1ccc(-c2ccccc2)cc1
inactive: Potency [1] | Potency [3] | Potency [4] | outcome [5] | Potency [6] | outcome [7] | Potency [8]
active: Potency [2] 35.5 µM

C=C(C)C(=O)OCCN(CC)CC
inactive: Potency [1] | Potency [2] | Potency [3] | Potency [4] | outcome [5] | Potency [6] | outcome [7] | Potency [8]

Nc1ncnc(Nc2ccccc2)n1
inactive: Potency [1] | Potency [2] | Potency [3] | Potency [4] | outcome [5] | outcome [7] | Potency [8]

COCCc1ccc(OCC2CO2)cc1 (centres undefined)
inactive: Potency [1] | Potency [2] | Potency [3] | Potency [4] | outcome [5] | Potency [6] | Potency [8]

CCN(C)C(=O)Oc1cccc([C@H](C)N(C)C)c1
inactive: Potency [1] | Potency [2] | Potency [3] | Potency [4] | outcome [5] | Potency [6] | Potency [8]

O=C(O)c1ccc(Cl)cc1Cl
inactive: Potency [1] | Potency [2] | Potency [3] | Potency [4] | outcome [7] | Potency [8]

CCCCCCCCC1CCC(=O)O1 (centres undefined)
inactive: Potency [1] | Potency [2] | Potency [3] | Potency [4] | outcome [5] | Potency [9] | outcome [10] | Potency [8]
active: Potency [6] 30.6 µM

CCC(C=O)CC
inactive: Potency [1] | Potency [2] | Potency [3] | Potency [4] | outcome [5] | Potency [6] | Potency [9]

Cc1ccccc1N=O
inactive: Potency [1] | Potency [2] | Potency [3] | Potency [4] | outcome [7] | Potency [9] | outcome [10] | Potency [8]

CCCCNc1ccc(C(=O)OCCN(C)C)cc1
inactive: Potency [1] | Potency [2] | Potency [3] | Potency [4] | outcome [5] | outcome [7] | Potency [8]

COc1ccc(C2CNC(=O)C2)cc1OC1CCCC1 (centres undefined)
inactive: Potency [1] | Potency [2] | Potency [3] | Potency [4] | outcome [7] | Potency [9] | outcome [10] | Potency [8]

CN(CCOc1ccc(NS(C)(=O)=O)cc1)CCc1ccc(NS(C)(=O)=O)cc1
inactive: Potency [1] | Potency [2] | Potency [3] | Potency [4] | outcome [7] | Potency [8]

COc1cc2c(cc1OC)C(=O)CC2
inactive: Potency [1] | Potency [2] | Potency [3] | Potency [4] | outcome [5] | Potency [6] | outcome [7] | Potency [8]

CC(C)CC(=O)O
inactive: Potency [1] | Potency [2] | Potency [3] | Potency [4] | outcome [7] | outcome [10] | Potency [8]

CC[C@H](C)C(=O)O[C@H]1C[C@H](O)C=C2C=C[C@H](C)[C@H](CC[C@@H](O)C[C@@H](O)CC(=O)O)[C@H]21
inactive: Potency [1] | Potency [2] | Potency [3] | Potency [4] | outcome [7]
